Mcl1-Bid inh – Mcl-1/Bid interaction inhibition. Q07820. TR-FRET Mcl-1/Bid-Dy647 peptide binding, 1536-well. inhibition, % at 21.7 µM. hit rate 0.97% among 220,000. AID 1021;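 active = compounds that cut the binding signal by more than half at the single screening dose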;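 note: His-tagged Mcl-1 with europium anti-His antibody binding Bid BH3 peptide; 0% = Mcl-1 plus peptide wells and 100% = peptide-only wells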
MCL1 BIM primary – MCL1-BIM-BH3 interaction inhibition (human); GST-MCL1 / FITC-Bim-BH3 fluorescence polarization; inhibition, % at 10.9 µM; hit rate 0.68% among 320,000; AID 2057;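 active = inhibition above the mean inhibition of all tested compounds plus 3 SD, set per campaign, cut at about 40% in these data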;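 note: 0% = DMSO wells and 100% = unlabeled Bim-BH3 peptide control; higher means more loss of mP so more displacement of Bim peptide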
Mcl-1 Bim block – inhibitors of Bim-Mcl-1 interaction, human | Q07820 | Bead-based flow cytometry, Bim peptide-Mcl-1 binding | inhibition, % at 10 µM | hit rate 0.1% among 190,000; in the data active = inhibition above about 40%;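 note: 0% = no compound tracer wells and 100% = peptide blocker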
Bcl-xL primary – inhibitors of human Bcl-xL | Q07817 | GST-Bcl-xL / FITC-Bim BH3 peptide fluorescence polarization | inhibition, % at 10.9 µM | hit rate 0.7% among 320,000 | AID 2129;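 active = inhibition above the mean of all tested compounds plus 3 SD, cutoff set per campaign, cut at about 30% in these data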;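 note: 0% = DMSO wells and 100% = unlabeled Bim-BH3 peptide competitor; inhibitors lower millipolarization by displacing the labeled peptide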
Target sequence (Q07817 whole entry, looked up): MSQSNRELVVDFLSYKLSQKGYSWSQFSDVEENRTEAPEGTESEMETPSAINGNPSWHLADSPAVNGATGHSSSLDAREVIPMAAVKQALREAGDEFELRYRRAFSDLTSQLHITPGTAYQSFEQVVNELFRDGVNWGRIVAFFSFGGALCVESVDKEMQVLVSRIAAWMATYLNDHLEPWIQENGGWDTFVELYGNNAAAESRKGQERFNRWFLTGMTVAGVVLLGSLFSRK
Mcl1 Noxa PPI – Mcl-1/Noxa interaction inhibition. TR-FRET Mcl-1/Noxa peptide binding, 2 h. hit rate 1.5% among 220,000. AID 1022. inhibition, % at 21.7 µM. Q07820;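 active = compounds that cut the protein-peptide binding signal by more than 50% relative to plate controls in a single-dose test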;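 note: His-tagged Mcl-1 with rhodamine Noxa BH3 peptide and terbium anti-His antibody; 0% = Mcl-1 plus Noxa peptide wells and 100% = peptide-only wells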
GLD-1 RNA inh – GLD-1-TGE RNA interaction inhibition (C. elegans). hit rate 0.44% among 320,000. inhibition, % at 5.96 µM. purified GLD-1 + fluorescein TGE RNA, fluorescence polarization. Q17339;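 active = percent inhibition above a per-plate cutoff, the plate mean of test compounds plus 3 SD, cut at about 30% in these data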;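 note: 0% = DMSO wells with GLD-1 and probe and 100% = wells lacking GLD-1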
The depositor's hits bear a star. Only some compounds are listed: those with a hit (about 2.3% of all), similar ones and a draw of the others.

What do the screens show for `CCN(c1ccc(NC(=O)CCc2nc3sc4c(c3c(=O)[nH]2)CCCC4)cc1)C(C)C`?
MCL1 BIM primary: -4; Bcl-xL primary: 3; GLD-1 RNA inh: 1

How did O=C(Nc1nc2ccccc2s1)c1cccc(S(=O)(=O)N2CCc3ccccc32)c1 do in these assays?
Mcl1-Bid inh: -5; MCL1 BIM primary: -2; Bcl-xL primary: -5; Mcl1 Noxa PPI: -24; GLD-1 RNA inh: -12

Results for C/C(=N/NC(=O)c1cc(-c2cccc([N+](=O)[O-])c2)n[nH]1)c1cccc(O)c1 ?
Mcl1-Bid inh: -10; MCL1 BIM primary: -2; Bcl-xL primary: -2; Mcl1 Noxa PPI: 5; GLD-1 RNA inh: -1

What do the screens show for `CCCCn1c(NC(=O)c2ccccc2)c(C#N)c2nc3ccccc3nc21`?
Mcl1-Bid inh: 85*; Mcl-1 Bim block: 2; Mcl1 Noxa PPI: 67*

How did COc1ccc(OC)c(NC(=O)CSc2nc3nc(C)cc(C)n3n2)c1 do in these assays?
MCL1 BIM primary: -10; Bcl-xL primary: -6; GLD-1 RNA inh: -10

How did CN(C=[N+](C)C)c1cccc2c1C(=O)c1ccccc1C2=O do in these assays?
Mcl1-Bid inh: -23; MCL1 BIM primary: 38; Mcl-1 Bim block: -1; Bcl-xL primary: 35*; Mcl1 Noxa PPI: 16; GLD-1 RNA inh: 18

What do the screens show for `Cn1c(N)c(C(=O)CSc2nc(C3CC3)n(-c3ccccc3)n2)c(=O)n(C)c1=O`?
MCL1 BIM primary: -5; Bcl-xL primary: -3; GLD-1 RNA inh: 0

How did CCOc1ccc(S(=O)(=O)N2CCCC(C(=O)NCCN3CCOCC3)C2)cc1Cl (centres undefined) do in these assays?
MCL1 BIM primary: -2; Bcl-xL primary: 5; GLD-1 RNA inh: 7

What do the screens show for `Cc1ccc(NC(=O)c2sc3nc4c(c(-c5ccco5)c3c2N)CCC4)cc1`?
Mcl1-Bid inh: -17; MCL1 BIM primary: 6; Mcl-1 Bim block: -3; Bcl-xL primary: 28; Mcl1 Noxa PPI: 17; GLD-1 RNA inh: 64*

Results for COc1ccc(C(=O)Nc2nc3c(s2)Cc2cc(OC)ccc2-3)cc1 ?
Mcl1-Bid inh: 55*; MCL1 BIM primary: 11; Mcl-1 Bim block: 0; Bcl-xL primary: 8; Mcl1 Noxa PPI: 86*; GLD-1 RNA inh: 5

What do the screens show for `CCOC(=O)C1CCCN(C(=O)c2ccc(S(=O)(=O)N3CCCC3)cc2)C1` (centres undefined)?
MCL1 BIM primary: 1; Bcl-xL primary: 4; GLD-1 RNA inh: 5

How did COc1ccc(-c2nnc(-c3cc4c(ccc5ccccc54)oc3=O)o2)cc1 do in these assays?
Mcl1-Bid inh: 34; MCL1 BIM primary: 13; Mcl-1 Bim block: 3; Bcl-xL primary: 6; Mcl1 Noxa PPI: 64*; GLD-1 RNA inh: -7

How did Cc1cc(NS(=O)(=O)c2ccc(Nc3nc(-c4ccc(C)c(C)c4)cs3)cc2)no1 do in these assays?
Mcl1-Bid inh: 9; MCL1 BIM primary: -3; Mcl-1 Bim block: -1; Bcl-xL primary: 1; Mcl1 Noxa PPI: 39; GLD-1 RNA inh: 6

What do the screens show for `COc1cccc(C(=O)N2CCN(Cc3ccccc3C(F)(F)F)CC2)c1`?
Mcl1-Bid inh: 62*; MCL1 BIM primary: 5; Mcl-1 Bim block: -1; Bcl-xL primary: 3; Mcl1 Noxa PPI: 30; GLD-1 RNA inh: 7

What do the screens show for `Cc1occc1C(=O)NNC(=S)NCc1ccccc1`?
Mcl1-Bid inh: -67; MCL1 BIM primary: 11; Mcl-1 Bim block: 60*; Bcl-xL primary: 0; Mcl1 Noxa PPI: 22; GLD-1 RNA inh: 8

Results for O=C(Nc1ccccn1)c1cc2ccccc2cc1O ?
MCL1 BIM primary: 2; Bcl-xL primary: -2; GLD-1 RNA inh: 17

How did Cc1ccc(S(=O)(=O)N2CCC[C@H]2C(=O)NCc2ccccc2Cl)cc1 do in these assays?
GLD-1 RNA inh: 8

What do the screens show for `CCOC(=O)C1CCCN(Cc2cccs2)C1` (centres undefined)?
Mcl1-Bid inh: 55*; MCL1 BIM primary: 11; Mcl-1 Bim block: 0; Bcl-xL primary: 0; Mcl1 Noxa PPI: 15; GLD-1 RNA inh: -9
